From PubChem BioAssay (NCATS) come the findings set out here.

Test [1] addresses Lysosomal acid glucosylceramidase (Homo sapiens) (UniProt P04062). In words: Glucocerebrosidase-p2 (AID 348; in the data active = potency below about 10 µM; note: potency is the fitted concentration of half-maximal effect). The following applies: purified GBA, blue fluorogenic substrate, 40 min. An outline of the steps:
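Normal human glucocerebrosidase (0.2 nM) with blue fluorogenic substrate (80 uM final) in citrate/phosphate pH 5.9 with 10mM sodium taurocholate, 0.01% tween-20; 40 min RT, NaOH/glycine stop; fluorescence Ex 365/Em 440; AC50 from a titration from 0.6 nM upwards.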

A short description of test [2]: AP1 Signaling Pathway (AID 357).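 Note: ME-180 reporter cells stimulated with EGF at its EC50 level; % is set by controls: 0 for no effect and ±100 for the full control effect.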 As to conditions: ME-180 AP-1-bla reporter, EGF-induced, beta-lactamase ratio, 5 h; at 7.69 µM (top of the series) unless noted. The method in brief: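 A ratiometric CCF4 readout (405 nm excitation; 460 and 530 nm emission) quantified AP-1-driven beta-lactamase in ME-180 cells after 5 h with compound and EC50 EGF; AC50 values were derived for activators and inhibitors.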

Test [3] concerns the target Cytochrome P450 1A2 (Homo sapiens) (UniProt P05177). In words: p450-cyp1a2 (AID 410; calls by dose curve; note: potency is the fitted concentration of half-maximal effect;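 for activity change, negative = inhibition: -100% = full effect of reference inhibitor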). The following applies: recombinant CYP1A2, luciferin-ME demethylation, luminescence; series mostly up to 57 µM. The method in brief:
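O-Demethylation of luciferin 6' methyl ether by human CYP1A2 is monitored as luciferase luminescence. Substrate sits at Km (100uM); enzyme is 20nM. Values are scaled to 57 uM furafylline as maximal inhibition.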

Test [4] in a line: NFAT Signaling Pathway (AID 444).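 Note: carbachol stimulus at about its EC50 of 1 µM final; % is set by controls: 0 for no effect and ±100 for the full control effect.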 The following applies: Jurkat NFAT-bla M1, carbachol, beta-lactamase ratio, 5 h; at 7.69 µM (top of the series) unless noted. The method in brief:
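Jurkat cells with NFAT-driven β-lactamase reporter and co-expressed M1 receptor, stimulated with carbachol (final 1 uM, ~EC50), compound titration, 5 h at 37 °C. CCF4 loaded 1 h at RT; 460/530 nm ratio gave %activity and AC50.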

Test [5] is described as follows: Stat Signaling Pathway (AID 446).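 Note: ME-180 cervical cancer cells given 40 pM IL-6 alongside compound; SIE-controlled beta-lactamase reporter measured as 460/530 nm FRET emission ratio; % is set by controls: 0 for no effect and ±100 for the full control effect.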 As to conditions: ME-180 (cervical carcinoma) SIE beta-lactamase reporter, IL-6 stimulated, 5 h; at 7.69 µM (top of the series) unless noted. An outline of the steps:
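Emission at 460 and 530 nm (excitation 405 nm) reports SIE-controlled beta-lactamase in ME-180 cells. Cells received compound with 40 pM IL-6 for 5 hrs at 37 C; data scaled between 300 pM IL-6 and 125 nM JAK-inhibitor controls.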

Test [6] deals with Glucocorticoid receptor (Homo sapiens) (UniProt P04150). In words: GR-EFC Redistribution (AID 451; calls by dose curve; note: potency is the fitted concentration of half-maximal effect). The following applies: CHO-K1 GR-EFC translocation, beta-gal luminescence, 2 h. An outline of the steps: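 CHO-K1 cells expressing nuclear EA and GR-ED fragments of b-gal; compounds titrated up to 46 uM final, 2 h at 37 C. GR nuclear translocation read as complemented b-gal luminescence after 1 h RT detection.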
Sequence of Glucocorticoid receptor (Homo sapiens) (P04150 whole entry, looked up, the tested form may be a part): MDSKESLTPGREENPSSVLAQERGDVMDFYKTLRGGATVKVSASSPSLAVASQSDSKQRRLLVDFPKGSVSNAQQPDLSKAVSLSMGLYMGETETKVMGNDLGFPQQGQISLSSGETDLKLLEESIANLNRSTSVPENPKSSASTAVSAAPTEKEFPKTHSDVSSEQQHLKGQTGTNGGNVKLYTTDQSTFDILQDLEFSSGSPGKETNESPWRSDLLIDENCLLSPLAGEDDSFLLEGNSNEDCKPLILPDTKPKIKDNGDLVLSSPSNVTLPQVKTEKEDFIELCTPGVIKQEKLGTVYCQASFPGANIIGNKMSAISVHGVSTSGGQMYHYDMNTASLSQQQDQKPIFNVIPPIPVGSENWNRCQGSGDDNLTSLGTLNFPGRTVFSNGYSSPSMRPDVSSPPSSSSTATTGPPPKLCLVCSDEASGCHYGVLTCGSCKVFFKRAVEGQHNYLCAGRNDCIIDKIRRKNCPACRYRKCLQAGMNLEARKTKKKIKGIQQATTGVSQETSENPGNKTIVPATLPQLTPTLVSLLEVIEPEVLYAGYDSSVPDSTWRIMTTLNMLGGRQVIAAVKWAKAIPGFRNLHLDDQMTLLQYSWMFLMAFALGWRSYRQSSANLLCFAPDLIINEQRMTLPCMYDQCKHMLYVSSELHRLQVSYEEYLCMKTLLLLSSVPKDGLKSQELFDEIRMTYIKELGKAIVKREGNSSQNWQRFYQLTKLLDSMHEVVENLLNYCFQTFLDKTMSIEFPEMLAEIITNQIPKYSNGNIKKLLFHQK

Test [7] addresses 3',5'-cyclic-AMP phosphodiesterase 4B (Homo sapiens) (UniProt Q07343). In words: qHTS Assay for Inhibitors of PDE-IV (AID 607; active = well fitted activation curve with a large enough effect in the main read-out, with a control signal flat, not every such curve was filed as active; note: % of control where 0% means no effect). As to conditions: HEK293 ACTOne CNG channel cells, membrane potential fluorescence; series mostly up to 22.9 µM. An outline of the steps: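 The readout is membrane depolarisation from a cAMP-sensing CNG channel, detected with a potential dye at ex 535/em 590. Cells were HEK293-derived (endogenous PDE-IV) at 1000 cells/well, titrated up to 22.9 uM final.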
Background: qHTS replaces the single test concentration by a dilution series.

Test [8] in a line: qHTS Assay for Lipid Storage Modulators (AID 1519; calls by dose curve). The following applies: Drosophila S3 cells, BODIPY lipid droplet/cell ratio, laser cytometry, cells loaded with oleic acid; for activity change, negative = inhibition: at 57.5 µM (top of the series). An outline of the steps:
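Cells seeded at 5,000 per well were treated with compounds over a concentration series and loaded with oleic acid (400 uM, as added). Lipid droplet fluorescence (488 nm excitation, 500-530 nm channel) was read by laser-scanning cytometry and normalized to 20 uM Triacsin C.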

Test [9] is described as follows: Primary qHTS for small molecule stabilizers of the endoplasmic reticulum resident proteome: Secreted ER Calcium Modulated Protein (SERCaMP) assay (AID 1508630; active = well fitted curve in the direction sought with a large enough effect; an effect the other way counts as inactive or inconclusive; note: % is set by controls: 0 for no effect and ±100 for the full control effect). The following applies: SH-SY5Y GLuc-SERCaMP (Gaussia luciferase released on ER calcium loss) secretion, thapsigargin, luminescence; series mostly up to 38.4 µM. The method in brief: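 The SH-SY5Y reporter protocol was run at 3 concentrations up to 38.3 uM (primary) or 11 concentrations (follow-up): 16 h compound, 100 nM thapsigargin for 4 h, then extracellular luciferase luminescence.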

The target of test [10] is Mitogen-activated protein kinase 10 (Mus musculus) (UniProt Q61831). In words: JNK3 AlphaScreen Assay (AID 530). As to conditions: JNK3 lysate, c-Jun phosphorylation; series mostly up to 57.1 µM. An outline of the steps: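 Activity was read by AlphaScreen after JNK3-containing HepG2 lysate (cytokine pre-activated) phosphorylated biotinylated GST-cJun with 10 uM ATP at room temperature. Phospho-Ser73 cJun antibody with Protein-A acceptor beads provided detection.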
For orientation: Bead proximity is the source of the signal in Alpha formats.

Test [11] deals with Cytochrome P450 2D6 (Homo sapiens) (UniProt P10635). As to the kind of experiment: qHTS Assay for Inhibitors and Substrates of Cytochrome P450 2D6 (AID 891; active = well fitted curve in the direction sought with a large enough effect; an effect the other way counts as inactive or inconclusive; note: nearly all actives have a fitted effect of over 60% in size; note: potency is the fitted concentration of half-maximal effect). As to conditions: recombinant CYP2D6, luciferin-ME EGE luminescence; series mostly up to 57.1 µM. An outline of the steps: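 Luminescent read-out of luciferin formed by 5 nM human CYP2D6 demethylating 30 uM Luciferin-ME EGE (Km level) over 60 min at room temperature after NADPH regeneration addition. Data normalized to full inhibition by 1.43 uM quinidine.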
Sequence of Cytochrome P450 2D6 (Homo sapiens) (P10635 whole entry, looked up): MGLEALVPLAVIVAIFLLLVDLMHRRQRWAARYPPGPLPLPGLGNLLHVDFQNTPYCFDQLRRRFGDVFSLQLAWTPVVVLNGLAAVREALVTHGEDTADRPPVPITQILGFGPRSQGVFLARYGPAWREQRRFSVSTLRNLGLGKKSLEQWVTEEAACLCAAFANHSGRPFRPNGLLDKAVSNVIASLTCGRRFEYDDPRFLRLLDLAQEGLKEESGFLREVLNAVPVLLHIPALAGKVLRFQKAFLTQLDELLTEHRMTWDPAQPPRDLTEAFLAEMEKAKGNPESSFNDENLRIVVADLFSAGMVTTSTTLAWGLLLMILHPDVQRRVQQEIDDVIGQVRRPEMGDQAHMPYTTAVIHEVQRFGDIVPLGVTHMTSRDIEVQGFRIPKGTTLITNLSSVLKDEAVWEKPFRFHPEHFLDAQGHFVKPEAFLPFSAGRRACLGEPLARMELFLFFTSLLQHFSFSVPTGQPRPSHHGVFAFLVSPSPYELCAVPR

Test [12] deals with Glucocorticoid receptor (Homo sapiens) (UniProt P04150). In words: GR-GFP Redistribution (AID 450;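 active = compounds whose dose series gives a full or clear partial fitted curve of increased nuclear translocation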; note: potency is the fitted concentration of half-maximal effect). The following applies: U2OS GR-GFP nuclear translocation, laser cytometry, 2 h.
For test [13], the target named is Cytochrome P450 3A4 (Homo sapiens) (UniProt P08684). In words: qHTS Assay for Activators of Cytochrome P450 3A4 (AID 885; active = well fitted curve in the direction sought with a large enough effect; an effect the other way counts as inactive or inconclusive; note: nearly all actives have a fitted effect of over 65% in size). The following applies: recombinant CYP3A4, Luciferin-PPXE luminescence, 60 min; series mostly up to 57.1 µM. The method in brief: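 Activators are scored by enhanced luminescence from CYP3A4 conversion of luciferin-PPXE (25uM, equal to KM) to luciferin, after 60 min at RT with an NADPH-regenerating system.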
Sequence of Cytochrome P450 3A4 (Homo sapiens) (P08684 whole entry, looked up): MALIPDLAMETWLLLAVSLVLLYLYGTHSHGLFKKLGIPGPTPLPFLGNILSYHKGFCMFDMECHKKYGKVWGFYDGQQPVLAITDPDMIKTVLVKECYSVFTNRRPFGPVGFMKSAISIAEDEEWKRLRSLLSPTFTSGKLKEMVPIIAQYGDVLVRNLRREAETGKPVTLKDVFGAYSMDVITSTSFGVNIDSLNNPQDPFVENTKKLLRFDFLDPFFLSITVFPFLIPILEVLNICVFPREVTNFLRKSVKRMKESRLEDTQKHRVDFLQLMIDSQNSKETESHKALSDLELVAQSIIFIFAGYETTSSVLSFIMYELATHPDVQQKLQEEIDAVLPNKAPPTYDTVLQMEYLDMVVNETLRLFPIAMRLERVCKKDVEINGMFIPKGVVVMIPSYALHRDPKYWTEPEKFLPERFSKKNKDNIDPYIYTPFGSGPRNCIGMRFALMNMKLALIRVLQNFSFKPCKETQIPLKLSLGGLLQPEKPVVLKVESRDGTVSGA

Setting [14] is: measured here: cell count channel max response.
[15] abbreviates: measured here: lipid channel max response.

Records with an inconclusive call do not appear. Activity calls are given as the source filed them. Unless noted, calls come from the whole dose curve; as a rule, active = well fitted curve in either direction with a large enough effect (not every such curve was filed as active); inconclusive = small, poorly fitted or top-dose-only effect, or another doubt; inactive = flat fitted curve, though single readings scatter.

Sequence of Lysosomal acid glucosylceramidase (Homo sapiens) (P04062 whole entry, looked up): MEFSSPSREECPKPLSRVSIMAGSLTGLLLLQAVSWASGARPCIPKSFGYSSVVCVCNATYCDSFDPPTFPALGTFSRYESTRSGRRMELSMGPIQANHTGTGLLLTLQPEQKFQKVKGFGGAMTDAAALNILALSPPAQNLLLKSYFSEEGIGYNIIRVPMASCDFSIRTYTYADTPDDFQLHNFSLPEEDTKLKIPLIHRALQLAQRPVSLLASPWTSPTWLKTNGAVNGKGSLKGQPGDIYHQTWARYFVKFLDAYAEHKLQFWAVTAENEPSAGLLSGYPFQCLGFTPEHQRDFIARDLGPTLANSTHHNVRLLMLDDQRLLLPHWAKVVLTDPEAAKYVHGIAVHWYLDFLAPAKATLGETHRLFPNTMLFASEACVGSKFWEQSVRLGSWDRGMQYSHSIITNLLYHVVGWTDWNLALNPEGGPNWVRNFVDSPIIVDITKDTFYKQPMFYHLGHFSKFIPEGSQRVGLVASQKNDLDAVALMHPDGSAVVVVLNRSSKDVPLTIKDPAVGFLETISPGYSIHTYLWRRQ
Sequence of Cytochrome P450 1A2 (Homo sapiens) (P05177 whole entry, looked up): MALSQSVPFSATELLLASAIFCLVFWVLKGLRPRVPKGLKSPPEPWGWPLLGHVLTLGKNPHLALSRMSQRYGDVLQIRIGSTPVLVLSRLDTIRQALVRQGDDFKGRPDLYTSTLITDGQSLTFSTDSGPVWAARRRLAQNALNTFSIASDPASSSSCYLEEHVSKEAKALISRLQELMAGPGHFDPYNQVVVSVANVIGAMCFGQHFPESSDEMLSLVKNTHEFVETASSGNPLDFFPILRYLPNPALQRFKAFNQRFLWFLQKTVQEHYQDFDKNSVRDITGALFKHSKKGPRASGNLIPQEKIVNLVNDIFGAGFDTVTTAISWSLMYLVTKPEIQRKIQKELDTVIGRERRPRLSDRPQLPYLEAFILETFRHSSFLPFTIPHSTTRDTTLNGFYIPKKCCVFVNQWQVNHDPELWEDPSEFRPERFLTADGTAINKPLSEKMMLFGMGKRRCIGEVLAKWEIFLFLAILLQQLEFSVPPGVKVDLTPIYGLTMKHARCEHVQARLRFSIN
Sequence of 3',5'-cyclic-AMP phosphodiesterase 4B (Homo sapiens) (Q07343 whole entry, looked up): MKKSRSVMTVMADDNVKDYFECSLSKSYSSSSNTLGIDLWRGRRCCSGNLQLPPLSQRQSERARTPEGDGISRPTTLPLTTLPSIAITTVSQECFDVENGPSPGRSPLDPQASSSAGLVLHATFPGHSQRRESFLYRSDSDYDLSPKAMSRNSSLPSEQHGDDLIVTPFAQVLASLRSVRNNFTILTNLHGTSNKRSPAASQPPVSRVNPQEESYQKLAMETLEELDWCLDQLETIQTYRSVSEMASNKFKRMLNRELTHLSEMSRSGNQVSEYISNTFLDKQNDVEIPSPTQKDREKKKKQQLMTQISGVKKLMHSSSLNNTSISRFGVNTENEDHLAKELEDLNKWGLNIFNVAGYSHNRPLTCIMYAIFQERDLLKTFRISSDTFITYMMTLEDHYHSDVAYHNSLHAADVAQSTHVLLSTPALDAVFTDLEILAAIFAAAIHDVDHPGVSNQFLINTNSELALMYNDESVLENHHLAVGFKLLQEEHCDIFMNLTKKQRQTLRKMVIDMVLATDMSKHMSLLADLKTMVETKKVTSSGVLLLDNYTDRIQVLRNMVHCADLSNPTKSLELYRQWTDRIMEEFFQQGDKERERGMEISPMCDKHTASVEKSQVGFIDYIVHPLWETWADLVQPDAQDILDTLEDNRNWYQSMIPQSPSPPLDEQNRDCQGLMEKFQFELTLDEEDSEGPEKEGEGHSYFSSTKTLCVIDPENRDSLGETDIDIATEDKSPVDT

On to `CC(=O)N1CCC2(CC1)CN(c1ccccn1)C2`, for which the Potency in test [1] was > 11.4 µM (inactive); in test [6], > 46 µM (inactive). Moreover, the activity change, negative = inhibition was -8.91% (inactive) in test [2], 6.27% (inactive) in test [4] and 7.33% (inactive) in test [8]. The Potency entry in test [3], in [7] and in test [9] was “inactive” in each case. In addition, the activity, negative = inhibition in test [5] was -0.186% (inactive). The max response in test [8] (setting [14]) turned out to be 3.77%; in test [8] (setting [15]), 14.1%.
Regarding `COc1ccccc1CN1CCCC2(CCN(S(C)(=O)=O)CC2)C1`, the Potency was > 11.4 µM (inactive) in [1], > 46 µM (inactive) in test [6] and 0.0631 µM (active) in test [11]. In addition, the activity change, negative = inhibition in test [2] is -4.49% (inactive); in test [4] it was -28.3% (inactive); in test [8], 2.11% (inactive). Besides, the Potency result in [3] and in [9] was “inactive” in each case. For the same compound, in test [5], the activity, negative = inhibition is 6.82% (inactive). In addition, the outcome in [10] was inactive. The values for the max response in test [8] (setting [14]) and in test [8] (setting [15]) were -15.8% and -12.2%, respectively.
For `O=c1c(-c2cc(F)cc(F)c2)nc2cnc(N3CCOCC3)nc2n1C1CC1`, the Potency is > 11.4 µM (inactive) in test [1], 1 µM (active) in test [3], > 9.22 µM (inactive) in test [12] and > 46 µM (inactive) in test [6]. In addition, the activity change, negative = inhibition in [2] was 7.91% (inactive); in test [4] it was 6.75% (inactive); in [8], 0.7% (inactive). The compound was called inactive in test [10]. For the same compound, the max response in test [8] (setting [14]) is 9.59%; in test [8] (setting [15]), 11.7%. Moreover, the Potency result in test [9] was “inactive”.
Consider `COc1ccc(C(=O)N2CCC[C@@]3(CCN(Cc4ccc(C#N)cc4)C3)C2)cc1`, for which the Potency in [1] was > 11.4 µM (inactive); in [6], > 46 µM (inactive). Further, the results for the activity change, negative = inhibition in test [2], in test [4] and in test [8] were -1.6% (inactive), -4.67% (inactive) and 3.64% (inactive), respectively. For the same compound, the Potency entry in test [3], in test [13] and in [9] was “inactive” throughout. The activity, negative = inhibition in [5] is 3.73% (inactive). Further, in test [10], the result was inactive. For the same compound, the max response in test [8] (setting [14]) was found to be 10.2%; in test [8] (setting [15]) it was 17.8%.
On to `COC(=O)N1CCC2(CCCN(c3ccc(-c4ccccc4)cc3)C2)CC1`, for which the Potency in [1] was > 11.4 µM (inactive); in test [3], 20 µM (active). For the same compound, the activity change, negative = inhibition in [2] is -0.311% (inactive); in [4] it was -18.6% (inactive); in test [8], -29.2% (inactive). Further, the activity, negative = inhibition in [5] was 3.59% (inactive). In [10], the call was inactive. Further, the Potency entry in [13] and in [9] was “inactive” each time. For the same compound, the figures for the max response in [8] (setting [14]) and in test [8] (setting [15]) were 11% and -21.4%, respectively.
Take `COc1ccc(NC(=O)N2CC[C@@]3(CCCN(C(=O)c4cnccn4)C3)C2)cc1`: the Potency in test [1] is > 11.4 µM (inactive). The activity change, negative = inhibition in test [2] is -10.4% (inactive); in test [4], -2.83% (inactive); in [8], 4.73% (inactive). In addition, the Potency entry in [3], in [7], in test [13], in [11] and in test [9] was “inactive” each time. The activity, negative = inhibition in test [5] is 6.32% (inactive). The outcome in test [10] was inactive. The values for the max response in [8] (setting [14]) and in [8] (setting [15]) were 2.35% and 9.8%, respectively.
